# KB-3-1 tox: kills parental KB-3-1 adenocarcinoma cells; KB-3-1 viability, CellTiter-Glo ATP luminescence, 72 h; Potency, µM (series often up to 46.1 µM), hits mostly cytotoxic; 400,000 tested, 1.4% active; note: % is set by controls: 0 for no effect and ±100 for the full control effect; nearly all actives have a fitted effect of over 60% in size
#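 Screening of KB-3-1 cells (DMEM, 10% FBS, phenol-red free) ran from lowest to highest compound concentration; after 72 h at 37 °C viability was read luminescently and curves fitted.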
# S2 tox: reduces viability in counter-screen for ATXN expression inhibitors; S2 cells (HEK-293 line with an ATXN2-luciferase reporter) viability, CellTiter-Fluor protease fluorescence, 24 h; Potency, µM (doses to about 56.7 µM), usual class: cytotoxic; 400,000 tested, 0.49% active; AID 651635; note: nearly all actives have a fitted effect of over 40% in size
# HT1080NT lethal: kills 2HG-producing HT-1080-NT fibrosarcoma cells. 360,000 tested, 1.6% active. HT-1080-NT fibrosarcoma viability, CellTiter-Glo ATP luminescence, 48 h. AID 686970. Potency, µM (series often up to 46.1 µM), for the others: at the highest dose activity, negative = less viability, usual class: cytotoxic;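 note: NT is the 2HG producing partner of a matched IDH1 knockdown line; 0% = DMSO-treated cells and -100% = media-only wells without cells; nearly all actives have a fitted effect of over 55% in size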
#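 Viability by CellTiter-Glo luminescence after 48 h compound exposure at 37C of HT-1080-NT cells (750/well, RPMI, 5% FBS). % activity scaled between DMSO wells and medium-only wells, then curve-fitted and categorized by curve class.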
# HT1080 IDH1KD tx: kills HT-1080 cells with IDH1 knockdown; HT-1080 IDH1 knockdown viability, ATP luminescence, 48 h; Potency, µM (highest dose often 46.1 µM), for the others: at the top dose activity, negative = toxicity, usual class: cytotoxic; 360,000 tested, 2% active;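 note: 0% = DMSO wells and -100% = cell-free medium wells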
#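 HT-1080-IDH1KD cells (IDH1 knocked down), 750/well in RPMI with 5% FBS, treated with compound 48 h at 37 degrees C. Viability by CellTiter-Glo luminescence, normalised to DMSO and no-cell wells; concentration-response curves classed.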
# KB-V1 MDR tox: KB-V1 MDR subline cytotoxicity. KB-V1 MDR cells viability, CellTiter-Glo, 72 h. Potency, µM (doses to about 46.1 µM), usual class: cytotoxic. 400,000 tested, 3.4% active. AID 1347076; note: % is set by controls: 0 for no effect and ±100 for the full control effect; nearly all actives have a fitted effect of over 60% in size
#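 Cytotoxicity via CellTiter-Glo luminescence after 72 h compound exposure at 37 degrees C. Cells: drug-selected KB-V1 line, DMEM phenol-red free plus 10% FBS. Compounds tested at multiple concentrations; normalized data fitted to concentration-effect curves.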
# ATXN2 expr inh: reduces ATXN2 reporter expression in HEK-293 cells. Potency, µM (doses to about 57 µM), inactives show top-dose activity change, negative = inhibition, actives largely listed as inhibitors. 360,000 tested, 0.72% active. HEK-293 ATXN2-luciferase reporter, luminescence, 24 h; note: % is set by controls: 0 for no effect and ±100 for the full control effect; nearly all actives have a fitted effect of over 55% in size
#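 ATXN2-luciferase reporter cells (luciferase flanked by upstream and downstream ATXN2 gene portions) were treated 24 h at 37 °C with compounds at up to 57 uM. SteadyGlo luminescence gave expression; GF-AFC fluorescence gave viability.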
# * = called active by the depositor; i = inactive; ? = inconclusive; . = not tested or not shown. Sampled rows, rich in hits. Any-hit rate of the full collection: about 6.2%. Calls come from the whole dose curve; as a rule, active = well fitted curve in the direction sought with a large enough effect; inconclusive = small, poorly fitted or top-dose-only effect, or another doubt; inactive = no such curve, though single readings can be large; an effect the other way counts as inactive or inconclusive. Potency is the fitted concentration of half-maximal effect.
SMILES,KB-3-1 tox,S2 tox,HT1080NT lethal,HT1080 IDH1KD tx,KB-V1 MDR tox,ATXN2 expr inh
COc1cc(OC)c(C=CS(=O)(=O)Cc2ccc(OC)c(NCC(=O)O)c2)c(OC)c1,.,.,.,.,.,-1.9%
COc1ccccc1N(CC(=O)NC1CCCCC1)C(=O)Cn1nnc(-c2ccc(C)o2)n1,i,i,-2.5%,-0.9%,?,-9.2%
COc1cc(C(CC(=O)Nc2ccc(F)cc2F)N2Cc3ccccc3C2=O)cc(OC)c1OC (centres undefined),i,i,.,.,i,-2.5%
COc1cc(C(=O)NNC(=O)CNC(=O)C2CCCCC2)ccc1OC(C)C,i,i,8.0%,4.1%,i,11.1%
COc1ccc(OCCN2CCC(C(=O)NC(c3ccc(F)cc3)c3ccc4ccccc4n3)CC2)cc1 (centres undefined),?,?,?,?,i,?
CC(=O)N1CCCC(C)(C(=O)Nc2ccc3nc(C)ccc3c2)C1 (centres undefined),i,i,17.4%,19.3%,i,6.0%
C=CC[C@H](CC(=O)NCCO)C(=O)NC[C@H](OC(=O)[C@@H](CC=C)Cc1ccc(F)cc1)c1ccccc1,i,i,3.9%,-2.8%,i,10.1%
Cc1cccc(CCNC(=O)c2cc3c(s2)-c2c(C)cccc2OC3)c1,i,i,.,.,i,0.6%
O=C(N/N=C\c1c(O)ccc2ccccc12)c1ccc(O)cc1,i,?,?,?,i,?
COc1ccc(CNC(=O)c2sc(=O)n(Cc3ccccc3C)c2C)cc1,i,i,-11.0%,-14.3%,?,?
CN(C)c1cccc(-c2cc(N3CCC(C(N)=O)CC3)ncn2)c1,?,.,.,.,i,.
Oc1ccccc1/C=N/Nc1ccccc1,i,i,?,9.2µM*,i,43.9%
COc1ccc(C(=O)CSc2nc3cc(C(=O)NC4CCCC4)ccc3c(=O)n2CC2CCCO2)cc1 (centres undefined),i,i,.,.,i,9.4%
NC(=O)COc1ccc(/C=C2\C(=O)ON=C2c2ccccc2)cc1,i,i,-0.3%,-22.8%,?,-17.8%
CN(CCCNC(=O)C1CCC(=O)N1Cc1ccccc1Cl)c1ccccc1 (centres undefined),i,i,-1.6%,-16.1%,23.1µM*,-10.9%
Cc1oc(-c2cccc(Cl)c2)nc1CS(=O)(=O)CC(=O)NCc1ccccc1Cl,i,i,.,.,i,0.8%
CCCN1CNc2c(c(=O)[nH]c(=S)n2CCc2cccc(C)c2C)C1,.,.,10.5%,13.0%,.,.
COc1ccc(-c2cn3c(C)c(C(=O)N4CCN(c5ccc(F)cc5)CC4)sc3n2)cc1,i,i,7.6%,5.6%,i,19.3%
C=C(C)[C@@H]1CC=C(CN2CCC(N3CCC(C(=O)N4CCCC4)CC3)CC2)CC1,?,i,18.4µM*,20.6µM*,?,-30.9%
CCOC(=O)C1CCCN(C(=S)Nc2ccc(C)cc2C)C1 (centres undefined),i,i,-0.2%,9.8%,14.6µM*,9.4%
COC(=O)c1ccc(S(=O)(=O)N2C3CCC2CC(NC(=O)NC2CCCCC2)C3)cc1 (centres undefined),i,i,-1.6%,-11.5%,i,-23.5%
COc1ccc(-c2nc(NC(=O)c3cc(C(C)(C)C)nn3C)sc2C)cc1,i,i,15.8µM*,?,2.31µM*,-23.3%
CC1(C(=O)NCCc2ccccc2)Cc2c(-c3cccc(C(N)=O)c3)ccnc2O1 (centres undefined),?,i,-29.6%,?,i,10.3%
N#CCCN(Cc1cccnc1)S(=O)(=O)c1ccc2ccccc2c1,i,?,0.8%,1.3%,23.1µM*,-19.3%
CN(C1=C(NC(=O)c2ccccc2)C(=O)c2ccccc2C1=O)C1CCS(=O)(=O)C1 (centres undefined),?,31.6µM*,?,-24.3%,?,?
SMILES,KB-3-1 tox,S2 tox,HT1080NT lethal,HT1080 IDH1KD tx,KB-V1 MDR tox,ATXN2 expr inh
Cc1cc(C)n2nc(SCC(=O)N3CCN(c4ccccc4)CC3)nc2n1,i,?,10.5%,9.0%,11.6µM*,1.6%
Cc1ccc(Cn2c(=N)n(CC(O)COc3ccccc3)c3ccccc32)cc1 (centres undefined),i,i,-20.8%,?,16.4µM*,-23.9%
O=C(Nc1ccccc1C(F)(F)F)c1ccc(CN2CCC(Cc3ccccc3)CC2)cc1,?,i,16.4µM*,23.1µM*,?,-15.6%
CC1CCN(S(=O)(=O)c2ccc(NC(=O)c3ccncc3)cc2)CC1,16.4µM*,i,-22.4%,?,?,-15.1%
CCN(CC)CCNC(=O)c1ccc(NC(=O)c2ccc(Cl)c(S(=O)(=O)N3CCCCCC3)c2)cc1,?,i,?,20.6µM*,i,?
Cc1onc(-c2ccccc2Cl)c1C(=O)N(Cc1nc(-c2ccccc2)no1)C1CCCCC1,?,i,-8.5%,?,18.4µM*,-17.0%
COc1ccc(N2C(=O)C3C(C2=O)C(C(=O)c2ccc(Cl)cc2)N2CCCC32)cc1 (centres undefined),i,?,13µM*,18.4µM*,i,?
COC(=O)c1cc(C)nc2c1C(=O)C(=O)C=C2N1CCOCC1,?,3.16µM*,6.51µM*,5.17µM*,?,3.55µM*
Cc1ccc2cc(N)ccc2n1,i,i,9.0%,6.6%,i,-8.0%
Cc1ccc(Cc2c(-c3ccco3)nc3c4ccccc4ccn23)cc1,i,?,23.1µM*,20.6µM*,?,61.6%
COCc1ccc(O)c2ncccc12,14.6µM*,?,4.61µM*,5.8µM*,11.6µM*,?
NC(Cc1ccc(C(F)(F)F)cc1)c1csc(NC(=O)Nc2ccccc2Cc2ccccc2)n1 (centres undefined),?,.,8.2µM*,23.1µM*,?,?
O=C(COC(=O)c1ccc(F)c(S(=O)(=O)N2CCOCC2)c1)NCc1ccc(F)cc1,i,i,-3.0%,13.1%,i,2.1%
CC1=NN(C(N)=S)C(=O)C1N=Nc1c(C)cc(C)cc1C (centres undefined),4.61µM*,?,11.0%,3.0%,?,23.0%
Cc1cccc(CNC(=O)c2sc(=O)n(Cc3c(C)cccc3C)c2C)c1,?,i,-13.7%,?,20.6µM*,6.5%
CCOC(=O)c1cc(-c2ccccc2)n(-c2cccc(C(=O)Nc3cccc(SC)c3)c2)c1C,i,.,.,.,i,.
CN1CCc2c(sc3c2C(=O)NC(c2ccc(C(C)(C)C)cc2)N3)C1 (centres undefined),i,i,.,.,i,9.4%
CC(=O)c1c(C)[nH]c(C(=O)N2CCN(c3ccc(F)cc3)CC2)c1C,i,i,?,10µM*,?,23.0%
CCn1c(SCc2ccc(F)cc2Cl)nc(=O)c2c(C(=O)OC)cc(C3CC3)nc21,i,.,.,.,i,.
Fc1ccccc1-c1nc(N2CCCCC2)c2ccccc2n1,?,i,10.5%,-1.5%,13µM*,4.9%
CCCN1C(=O)C(=O)c2cc(Cl)ccc21,i,?,14.6µM*,14.6µM*,i,?
O=C(CN1C(=O)c2ccccc2S1(=O)=O)c1ccc2c(c1)OCCCO2,i,i,7.5%,5.9%,i,0.282µM*
COc1ccc(NC(=O)CC2C(=O)N(c3ccc(C)cc3)C(=O)N2CCc2ccccc2)cc1 (centres undefined),?,?,.,.,i,-1.9%
CCCn1nnnc1NCc1ccc(N(CC)CC)cc1,i,i,-12.1%,1.5%,i,.
